Structures are written as SMILES. Results filed as inconclusive are left out. The source made the active and inactive calls. Calls come from the whole dose curve.

The assay in a line: qHTS assay for small molecule disruptors of the mitochondrial membrane potential - cell viability (AID 720634).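 Note: human HepG2 liver cancer cells; nearly all actives have a fitted effect of over 20% in size.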 Particulars: HepG2 viability, ATP luminescence (CellTiter-Glo), 1 h; series mostly up to 83.2 µM. The text has this:
U.S. Tox21 Program National Center for Advancing Translational Sciences [NCATS] NIH Chemical Genomics Center [NCGC] U.S. Environmental Protection Agency [EPA] National Institutes of Environmental Health Sciences [NIEHS] National Toxicology Program [NTP] U.S. Food and Drug Administration [FDA] Tox21 Assay Overview: Mitochondrial membrane potential (MMP), one of the parameters for mitochondrial function, is generated by mitochondrial electron transport chain that creates an electrochemical gradient by a series of redox reactions. This gradient drives the synthesis of ATP, a crucial molecule for various cellular processes. Measuring MMP in living cells is commonly used to assess the effect of chemicals on mitochondrial function; decreases in MMP can be detected using lipophilic cationic fluorescent dyes. […] The dye accumulates in the mitochondria of healthy cells as aggregates, with red fluorescence. The mitochondrial potential decreases and the dye could not accumulate in the mitochondria and remains in the cytoplasm in monomers, with green fluorescence. In addition to the mitochondrial potential assay, these cells were also used to test the cytotoxicity by determining the cell viability in the culture based on the quantitation of ATP present. The cytotoxicity was measured in the same assay well of MMP assay.
Tox21 Assay Protocol Summary: 2,000 HepG2 cells in 5 uL/well were dispensed into black, clear-bottom 1536-well plates using a Multidrop Combi (Thermo Scientific) dispenser. The assay plates were incubated for an overnight at 37 C to allow cells to attach to the wells, followed by the transfer of 23 nL compound or DMSO vehicle by a pin tool (Kalypsys). The plates were incubated for 1 hr at 37 C and 5% CO2, followed by the addition of 5 uL of 2X m-MPI dye into each well using Flying Reagent Dispenser (Aurora Discovery) and then CellTiter-Glo reagent was added at 4 uL/well and incubated 30 min at room temperature. Then luminescence intensity was quantified on a ViewLux CCD-based plate reader.
(In qHTS, concentration-response curves come from the screen itself.)
With `C[N+]1(C)CCCC(OC(=O)C(O)(c2ccccc2)c2ccccc2)C1` (stereo not given), the outcome was inactive.

Take `CC(C)NNC(=O)c1ccncc1`: the compound was called inactive.

Turning to `CCCCS(=O)(=O)N[C@@H](Cc1ccc(OCCCCC2CCNCC2)cc1)C(=O)O`, the compound was classed as inactive. For the compound `CN1C(C)(C)CC(O)CC1(C)C`, the compound was classed as inactive. Under `CCOC(=O)COC(=O)c1ccccc1C(=O)OCC` stands “inactive”; under `CC(C)(C)C(=O)Oc1ccc(S(=O)(=O)Nc2ccccc2C(=O)NCC(=O)O)cc1`, “inactive”. As for `Cc1cccc(C)c1NC(=O)CC12CCCN1CCC2`, the compound was classed as inactive. Under `COc1ccnc(CS(=O)c2nc3cc(OC(F)F)ccc3[nH]2)c1OC` (stereo not given) stands “inactive”; under `CC(C(=O)O)c1cccc(Oc2ccccc2)c1` (stereo not given), “inactive”; under `CC(C)CCCO`, “inactive”. Regarding `c1ccc(Cc2ccccc2)cc1`, the outcome was inactive. In the case of `Cc1ccnc(NS(=O)(=O)c2ccc(N)cc2)n1`, the compound was classed as inactive.

With `Cc1ncc([C@@H](CCCCCCc2ccc3c(n2)NCCC3)CC(=O)O)cn1`, the outcome was inactive.

Consider `CN(C)C(=O)Oc1ccc[n+](C)c1`, for which the compound was called inactive. For the compound `CC(=O)c1ccccc1[N+](=O)[O-]`, the call was inactive. For the compound `C=CCCC(=O)O`, the compound was called inactive. The value for `CC1(C)OC[C@@H](COC(=O)CCc2ccc(OC[C@@H](O)CNCCNC(=O)N3CCOCC3)cc2)O1` was “inactive”; that for `CC(=O)c1cnccn1` was “inactive”. Under `C[C@H]1[C@H](NC(=O)/C(=N/OC(C)(C)C(=O)O)c2csc(N)n2)C(=O)N1S(=O)(=O)O` (stereo in doubt) stands “inactive”; under `CC(C)(C#N)Nc1nc(Cl)nc(NC2CC2)n1`, “inactive”; under `CC1=NS(=O)(=O)c2cc(Cl)ccc2N1`, “inactive”.

With `CN1CCN(c2cc3c(nn2)Oc2ccccc2N3C)CC1`, the outcome was inactive. The value for `Nc1c2c(nc3c1CCC3)CCCC2` was “inactive”; that for `CCNS(=O)(=O)c1ccc(C)cc1` was “inactive”; that for `NC(=O)Cc1cccc2ccccc12` was “inactive”. Take `C=CCCCCCCCCC(=O)OCC`: the call was inactive. The value for `CC(=O)OCC(=O)[C@@]1(O)[C@H](C)C[C@H]2[C@@H]3CCC4=CC(=O)C=C[C@]4(C)[C@@]3(F)[C@@H](O)C[C@@]21C` was “inactive”; that for `CCN[C@@H]1C[C@H](N)[C@@H](OC2OC(CN)=CCC2N)[C@H](O)[C@H]1O[C@H]1OC[C@](C)(O)[C@H](NC)[C@H]1O` (stereo not given in full) was “inactive”. Under `CCCc1nn(C)c2c(=O)[nH]c(-c3cc(S(=O)(=O)N4CCN(C)CC4)ccc3OCC)nc12` stands “inactive”; under `c1ccc2sc(SN3CCOCC3)nc2c1`, “inactive”. Consider `CCCCCCCCCCCCSC`, for which the compound was classed as inactive. For the compound `C=C(C)C(=O)OCCOCCOCCOCCOC(=O)C(=C)C`, the result was inactive. Under `CO[C@@]1(NC(=O)CSC[C@@H](N)C(=O)O)C(=O)N2C(C(=O)O)=C(CSc3nnnn3C)CS[C@@H]21` stands “inactive”. Under `C[C@@H]1C[C@H]2[C@@H]3C[C@H](F)C4=CC(=O)C(Cl)=C[C@]4(C)[C@@]3(F)[C@@H](O)C[C@]2(C)[C@@]1(O)C(=O)CO` stands “inactive”.

Turning to `O=C(CO)[C@@H](O)[C@H](O)[C@@H](O)CO`, the compound was called inactive. For `CCCCN1C=CN(C)C1`, the outcome was inactive.

With `O=C(O)c1cc(C(=O)O)cc(C(=O)O)c1`, the call was inactive. As to `CC[N+](CC)(CC)CCOc1cccc(OCC[N+](CC)(CC)CC)c1OCC[N+](CC)(CC)CC`, the compound was called inactive. With `CCCO[Si](OCCC)(OCCC)OCCC`, the result was inactive. The value for `O=C(c1ccccc1)C1(O)CCCCC1` was “inactive”.

Source of the values: PubChem BioAssay (Tox21).
